Results reported in PubChem BioAssay.
Results filed as inconclusive are left out. The source made the active and inactive calls.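 Rule for the calls, unless noted: active = compound raises GLP1 secretion from the human gut endocrine cells, with no numeric limit stated; inactive = the rest.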

Key:
[1] = stimulators of insulin release from INS-1E, primary screen, cell-based, 5 mM glucose, NPC library (AID 1117329;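 active = compound raises insulin release from rat beta cells at 5 mM glucose, no numeric limit stated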); settings: rat INS-1E insulin secretion, at 10 µM, stronger effect = higher value
[2] = growth inhibition of GSK3B-pretreated HCT116 cells – cell-based, CellTiter-Glo, 0.2 to 20 µM (AID 1117336;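 active = compounds lowering colon cancer cell viability after pretreatment blocking the GSK3B kinase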); settings: HCT116 viability after GSK3B inhibitor, at 20 µM, stronger effect = higher value
[3] = inhibition of endothelial tube formation, primary screen, imaging, VEGF stimulated, CD31 staining, tube area, NPC library (AID 1117340;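 active = compound that reduces growth-factor-driven endothelial tube area in a mixed cell culture, no cutoff stated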); settings: VEGF-stimulated ADSC/ECFC co-culture, at 10 µM, stronger effect = higher value
[4] = glucagon-like peptide 1 release enhancers, primary assay, NCI-H716 cell line, NPC library (AID 1117341); settings: NCI-H716 cells, at 10 µM, stronger effect = higher value
[5] = HCT116 colon cancer cell growth inhibition, primary screen, CellTiter-Glo luminescence, NPC library (AID 1117342;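 active = compounds that lower survival of HCT116 colon cancer cells in the luminescence readout, no numeric limit stated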); settings: at 20 µM (top of the series)
[6] = CellTiter-Glo luminescent readout of SW480 viability loss, NPC library primary (AID 1117343;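 active = compounds that lower viability of the colon cancer cells in the luminescence readout, with no numeric limit stated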); settings: CellTiter-Glo luminescence; at 20 µM (top of the series)
[7] = decreased DLD-1 cellular survival, CellTiter-Glo luminescent readout, NPC compound collection, primary HTS (AID 1117346;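 active = compounds that lower survival of DLD-1 colon cancer cells in the luminescence readout, no cutoff given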); settings: DLD-1 viability, CellTiter-Glo luminescence; at 20 µM (top of the series)
[8] = molecular target: 6-phosphogluconate dehydrogenase, decarboxylating (Homo sapiens) (UniProt P52209); test: 6PGD enzyme inhibitors, primary screen, biochemical, human, recombinant enzyme, NADPH absorbance (AID 1159550;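 active = at least 20% inhibition of 6-phosphogluconate dehydrogenase activity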); settings: recombinant 6PGD, NADPH absorbance 341 nm; at 10 µM; stronger effect = higher value
6-phosphogluconate dehydrogenase, decarboxylating (Homo sapiens), sequence (P52209 whole entry, looked up): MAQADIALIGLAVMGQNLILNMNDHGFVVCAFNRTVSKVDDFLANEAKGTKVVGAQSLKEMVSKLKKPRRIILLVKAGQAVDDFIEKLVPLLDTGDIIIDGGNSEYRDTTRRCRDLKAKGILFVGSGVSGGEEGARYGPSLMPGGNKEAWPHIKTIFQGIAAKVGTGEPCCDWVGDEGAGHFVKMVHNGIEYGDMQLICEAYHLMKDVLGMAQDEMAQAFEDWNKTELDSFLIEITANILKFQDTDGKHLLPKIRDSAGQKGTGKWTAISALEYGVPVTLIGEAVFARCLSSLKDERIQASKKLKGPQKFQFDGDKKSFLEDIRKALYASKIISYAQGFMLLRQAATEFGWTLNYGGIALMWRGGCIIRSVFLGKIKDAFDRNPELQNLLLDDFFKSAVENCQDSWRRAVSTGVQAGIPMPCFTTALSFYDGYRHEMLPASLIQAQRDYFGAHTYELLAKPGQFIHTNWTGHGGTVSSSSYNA

[9] = differential killing of epithelial or mesenchymal cells, primary screen, imaging, PC-3E GFP, TEM4-18 mCherry, co-culture (AID 1345086;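 active = compounds killing one labelled cell type while sparing the other, by normalised counts and ratio limits, not self-fluorescent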;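 for all read-outs here: cells exposed to compound for 72 h before imaging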;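 for red/green cell ratio (normalised): normalised mesenchymal count divided by normalised epithelial count so high means epithelial killing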); settings: imaging cell counts, at 1 µM; for red/green cell ratio (normalised): actives lie on both sides, counts scaled to control wells, 1 = unselective
[10] = growth inhibition of DIPG glioma cells, dose response, cell-based, SU-DIPG-XVII, MIPE5.0, CellTiter-Glo, qHTS (AID 1347060; cut-off not given, nearly all actives have AC50 up to about 26 µM); settings: SU-DIPG-XVII viability, CellTiter-Glo ATP luminescence
[11] = growth inhibition of DIPG glioma cells, dose response, cell-based, SU-DIPG-XIII, MIPE4.0, CellTiter-Glo, qHTS (AID 1347061; cut-off not given, nearly all actives have AC50 up to about 37 µM;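 note: cells exposed to compound for 48 hours before readout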); settings: SU-DIPG-XIII viability, CellTiter-Glo ATP luminescence
[12] = growth inhibition of DIPG glioma cells, dose response, cell-based, SU-DIPG-IV, MIPE4.0, CellTiter-Glo, qHTS (AID 1347063; cut-off not given, nearly all actives have AC50 up to about 30 µM;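 note: compound exposure lasted 48 hours before the viability readout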); settings: SU-DIPG-IV viability, CellTiter-Glo ATP luminescence
[13] = growth inhibition of DIPG glioma cells, dose response, cell-based, JHH-DIPG-1, MIPE4.0, CellTiter-Glo, qHTS (AID 1347062; cut-off not given, nearly all actives have AC50 up to about 27 µM;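 for AC50: cells exposed to compound for two days before readout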); settings: JHH-DIPG-1 viability, CellTiter-Glo ATP luminescence
[14] = growth inhibition of DIPG glioma cells, dose response, cell-based, SU-DIPG-XIII, MIPE5.0, CellTiter-Glo, qHTS (AID 1347064; cut-off not given, nearly all actives have AC50 up to about 23 µM); settings: SU-DIPG-XIII viability, CellTiter-Glo ATP luminescence
[15] = system: Aerobactin synthetase IucA (Klebsiella pneumoniae); test: IucA aerobactin synthetase inhibitors, biochemical, Tocris library, absorbance (AID 1345561; call rule not given here;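 note: 100% = enzyme without compound and 0% = no enzyme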); settings: purified IucA enzyme assay, absorbance (OD) read-out; stronger effect = lower value;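 tested at 8 µM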
[16] = measured here: epithelial PC-3E GFP cell survival
[17] = measured here: mesenchymal TEM4-18 mCherry cell survival

NNc1nncc2ccccc12
insulin secretion stimulation [1]: -1.2% (inactive) | viability decrease [2]: -10.3% (inactive) | tube area decrease [3]: 5.9% (inactive) | GLP1 secretion stimulation [4]: 5.2% (inactive) | inhibition of viability [5]: 4.9% (inactive) | viability decrease (inhibition) [6]: 4.9% (inactive) | viability decrease (inhibition) [7]: -2.1% (inactive) | inhibition [8]: 15.4% (inactive) | red/green cell ratio (normalised) [9]: 1.11 (inactive) | normalised cell number [9, 16]: 1.13 | normalised cell number [9, 17]: 1.26 | outcome [10]: inactive | outcome [11]: inactive | outcome [12]: inactive

COc1ccc(CCN(C)CCCC(C#N)(c2ccc(OC)c(OC)c2)C(C)C)cc1OC (centres undefined)
insulin secretion stimulation [1]: 6.3% (inactive) | viability decrease [2]: -4.2% (inactive) | tube area decrease [3]: -13.1% (inactive) | GLP1 secretion stimulation [4]: -4% (inactive) | inhibition of viability [5]: 27.3% (inactive) | viability decrease (inhibition) [6]: 20.2% (inactive) | viability decrease (inhibition) [7]: -13.8% (inactive) | inhibition [8]: 10.8% (inactive) | red/green cell ratio (normalised) [9]: 1.29 (inactive) | normalised cell number [9, 16]: 1.17 | normalised cell number [9, 17]: 1.52 | outcome [10]: inactive | outcome [11]: inactive | outcome [13]: inactive | outcome [12]: inactive | outcome [14]: inactive

CC1(C)NC(=O)N(c2ccc([N+](=O)[O-])c(C(F)(F)F)c2)C1=O
insulin secretion stimulation [1]: 0.7% (inactive) | viability decrease [2]: -16.7% (inactive) | tube area decrease [3]: 6.9% (inactive) | GLP1 secretion stimulation [4]: -1.4% (inactive) | inhibition of viability [5]: 8.8% (inactive) | viability decrease (inhibition) [6]: 18.3% (inactive) | viability decrease (inhibition) [7]: -16.7% (inactive) | inhibition [8]: 9.97% (inactive) | red/green cell ratio (normalised) [9]: 1.15 (inactive) | normalised cell number [9, 16]: 1.25 | normalised cell number [9, 17]: 1.43 | remaining activity [15]: 120% (inactive) | outcome [13]: inactive | outcome [12]: inactive | outcome [14]: inactive

CCOC(=O)C1=C[C@]2(CC)CCCN3CCc4c(n1c1ccccc41)[C@@H]32
insulin secretion stimulation [1]: -1.7% (inactive) | viability decrease [2]: 14.4% (inactive) | tube area decrease [3]: 41% (active) | GLP1 secretion stimulation [4]: 2.8% (inactive) | inhibition of viability [5]: -3.2% (inactive) | viability decrease (inhibition) [6]: 61.3% (active) | viability decrease (inhibition) [7]: 2.25% (inactive) | inhibition [8]: 13.5% (inactive) | red/green cell ratio (normalised) [9]: 0.75 (inactive) | normalised cell number [9, 16]: 1.28 | normalised cell number [9, 17]: 0.96 | remaining activity [15]: 107% (inactive) | AC50 [11]: 26.4 µM (active) | AC50 [13]: 11.8 µM (active) | AC50 [12]: 16.6 µM (active)

CN(C)CCc1c[nH]c2ccc(CS(=O)(=O)N3CCCC3)cc12
insulin secretion stimulation [1]: 2.7% (inactive) | viability decrease [2]: -11% (inactive) | tube area decrease [3]: 8.7% (inactive) | GLP1 secretion stimulation [4]: 1.2% (inactive) | inhibition of viability [5]: 1.33% (inactive) | viability decrease (inhibition) [6]: 28.9% (inactive) | viability decrease (inhibition) [7]: -7.1% (inactive) | inhibition [8]: -1.67% (inactive) | red/green cell ratio (normalised) [9]: 1.06 (inactive) | normalised cell number [9, 16]: 0.96 | normalised cell number [9, 17]: 1.02 | outcome [10]: inactive | outcome [11]: inactive | outcome [13]: inactive
